Assay outcomes as filed in PubChem.
This is a sample that favours compounds with a hit; in the whole collection about 22% have one here.
Pf growth 96h: Primary qHTS for delayed death inhibitors of the malarial parasite plastid, 96 hour incubation. hit rate 6.9% among 320,000. Potency, µM (highest dose often 28.7 µM), for inactives: top-dose activity change, negative = inhibition, hits mostly inhibitors. AID 504834, 2011. P. falciparum luciferase reporter growth, 96 h; note: potency is the fitted concentration of half-maximal effect; % is set by controls: 0 for no effect and ±100 for the full control effect
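P. falciparum expressing integrated firefly luciferase, in erythrocytes at 2% hematocrit, 0.05% parasitemia, incubated with compounds 96 h at 37 C, 5% CO2. Growth inhibition read as loss of luminescence; two-generation exposure targets delayed-death apicoplast inhibitors.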
Shiga toxin inh: A qHTS for Small Molecule Inhibitors of Shiga Toxin. Vero cells, Shiga toxin protein synthesis inhibition reporter. inhibition, % at 38.7 µM. hit rate 9.2% among 290,000. AID 2315, 2010; in the data active = inhibition mostly above about 28%, no sharp cut-off; inactive = mostly below about 43%; note: 0% is about no effect
CHX counter: Cycloheximide Counterscreen for Small Molecule Inhibitors of Shiga Toxin | cell reporter, cycloheximide protein synthesis inhibition counterscreen | max response, % | hit rate 12% among 300,000 | AID 2314, 2010; in the data active = max response mostly above about 13%, no sharp cut-off; inactive = mostly below about 14%; note: read at 38.3 µM for the half of the compounds with a filed dose; 0% is about no effect
LmPK inh: qHTS Assay for Inhibitors of Leishmania Mexicana Pyruvate Kinase (LmPK) | purified LmPK, Kinase-Glo ATP luminescence, 1 h | Potency, µM (top dose mostly 57.5 µM), without a hit: at the top dose activity change, negative = inhibition, actives largely listed as inhibitors | hit rate 0.37% among 290,000 | AID 1721, 2009; note: potency is the fitted concentration of half-maximal effect; % is set by controls: 0 for no effect and ±100 for the full control effect
Target sequence (Q27686 whole entry, looked up): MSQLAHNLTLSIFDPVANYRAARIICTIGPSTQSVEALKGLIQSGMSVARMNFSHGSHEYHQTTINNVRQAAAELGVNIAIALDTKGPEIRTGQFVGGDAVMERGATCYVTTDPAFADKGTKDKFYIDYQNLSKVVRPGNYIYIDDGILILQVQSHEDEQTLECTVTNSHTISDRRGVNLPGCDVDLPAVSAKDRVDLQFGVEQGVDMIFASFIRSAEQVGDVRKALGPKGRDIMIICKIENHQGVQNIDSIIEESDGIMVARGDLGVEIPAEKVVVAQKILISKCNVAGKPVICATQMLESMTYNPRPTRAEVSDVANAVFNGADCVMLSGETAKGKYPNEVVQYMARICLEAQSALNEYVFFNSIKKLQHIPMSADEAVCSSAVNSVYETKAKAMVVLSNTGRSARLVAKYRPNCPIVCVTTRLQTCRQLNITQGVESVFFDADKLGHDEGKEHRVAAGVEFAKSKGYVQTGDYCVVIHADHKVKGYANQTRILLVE
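Purified LmPK (0.1 nM) with 0.5 mM PEP and 0.1 mM ADP in imidazole buffer pH 7.2 with MgCl2/KCl, 1 h at room temperature. ATP formed was read by luciferase luminescence and normalized to no-enzyme and uninhibited controls.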
Pf growth 48h: Primary qHTS for delayed death inhibitors of the malarial parasite plastid, 48 hour incubation. P. falciparum luciferase growth in erythrocytes, 48 h. Potency, µM (titrated, usually from 28.7 µM), for inactives: at the top dose activity change, negative = inhibition, most hits filed as inhibitors. AID 504832, 2011. hit rate 5.9% among 310,000; note: potency is the fitted concentration of half-maximal effect; % is set by controls: 0 for no effect and ±100 for the full control effect
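Compounds are pin-transferred into medium, infected erythrocytes (2% hematocrit, 0.1% parasitemia final) are added, and plates sit one parasite generation at 37 C in 5% CO2. Detection reagent is then added and luminescence measured.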
Active calls of the source: *; i = inactive; ? = inconclusive; . = no result given; [ ] = another dose, or the depositor's remark. Unless noted, calls come from the whole dose curve; as a rule, active = well fitted inhibition curve with a large enough effect; inconclusive = small, poorly fitted or top-dose-only effect, or another doubt; inactive = no such curve, though single readings can be large or run the other way.

SMILES | Pf growth 96h | Shiga toxin inh | CHX counter | LmPK inh | Pf growth 48h
CCOC(=O)N1CCN(C(=O)COc2cc(=O)n(CC)c3ccccc23)CC1 | 36% | -29 | -3 | 1% | -12%
COc1ccccc1/C=N/Nc1cc(C)nc(N2CCOCC2)n1 | ? | 22 | 24* | 2% | ?
CC1CCN(C(=O)CCc2ccc(S(=O)(=O)NC(C)C)cc2)CC1 | 4% | -9 | 12 | -1% | .
O=C(O)Cc1ccc(O)c(F)c1 | -7% | -12 | -3 | 3% | -5%
CCOC(=O)COc1cc(Br)c(C2NC(=O)NC(C)=C2C(C)=O)cc1OCC (configuration not stated) | 9.3µM* | -17 | -6 | 1% | .
COc1cc(Cl)c(C)cc1NC(=O)CC1CCCC1 | ? | -5 | 8 | 9% | 0%
Cc1ccc(C(=O)NCC(=O)OCc2nnc(-c3ccc([N+](=O)[O-])cc3)o2)s1 | ? | . | . | . | -15%
O=S(=O)(Cc1cc(Sc2ccc(Cl)cc2)nc(-c2ccccc2)n1)c1ccccc1 | ? | 45 | -1 | -2% | .
CCOC(=O)C1=C(C)NC2=C(C(=O)CCC2)C1c1coc2ccccc2c1=O (configuration not stated) | 12µM* | 6 | -3 | 5% | .
CCOc1ccc(C2C3=C(CCCC3=O)Nc3ccc4ncccc4c32)cc1 (configuration not stated) | ? | -3 | -5 | 2% | 134%
COc1ccccc1NC(=O)c1coc(=O)c(Br)c1 | 24% | 104* | 77* | 0% | 15%
Cn1c(SCc2nc3ccccc3[nH]2)nnc1-c1cnccn1 | . | 43 | 27 | -7% | 6%
CN(C)S(=O)(=O)c1cccc(COc2cccnc2[N+](=O)[O-])c1 | 29% | 2 | -3 | 5% | 12%
O=C(Nc1ccc(Cl)cc1)Nc1ccon1 | 9% | 29* | 15* | -7% | 29%
Cc1ccc(-c2csc(N=C(N)N)n2)cc1 | -45% | 64* | 28* | 0% | ?
CCOC(=O)c1c(-c2ccccc2)csc1NC(=O)c1cc2ccccc2oc1=O | 13µM* | -3 | -4 | 5% | 12%
Cc1ccc(CSCC(=O)N(C)CC(=O)Nc2ccccc2C(F)(F)F)cc1 | -14% | . | . | . | -9%
COCCNC(=S)NNC(=O)c1cc(C2CC2)nc2ccccc12 | 0% | -12 | -7 | 3% | ?
COc1ccc(CNC(=O)Cn2c(=O)n(CCC(=O)N3CCCCC3)c(=O)c3sccc32)cc1 | 0% | -4 | -1 | -1% | 4%
CCCCCCC(=O)N(O)C1CC(=O)N(c2ccc(C)cc2)C1=O (configuration not stated) | ? | 9 | 13 | -1% | .
COc1cc(C(=O)Oc2cccc(/C=N/NC(=O)c3cc(C)[nH]n3)c2)cc(OC)c1OC | ? | 15 | 15 | 2% | 8%
COc1ccccc1C(=O)Nc1sc2c(c1C#N)CCC2 | 331% | . | 12* | -1% | 137%
CCOC(=O)C1CN(S(=O)(=O)c2ccc(OC)cc2)c2cc(S(=O)(=O)CC)ccc2O1 (configuration not stated) | ? | -4 | -2 | -1% | ?
CC1CCN(c2c(NCC3CCC(C(=O)NCCC4=CCCCC4)CC3)c(=O)c2=O)CC1 (configuration not stated) | ? | -3 | 4 | 1% | 7.4µM*
Cc1cc(=O)oc2cc(NC(=O)Cc3ccccc3)ccc12 | 23% | 45* | 13 | 3% | 45%
SMILES | Pf growth 96h | Shiga toxin inh | CHX counter | LmPK inh | Pf growth 48h
COc1ccc(OC)c(-c2cc(C(=O)N3CCOCC3)no2)c1 | -31% | 17 | 14* | -7% | 38%
Cc1ccc(N(CC(=O)Nc2cccc(Cl)c2C)S(C)(=O)=O)cc1 | ? | 14 | -2 | 3% | 20%
COc1ccc(C)cc1NC(=O)Nc1cccc(C)c1 | ? | 5 | 1 | 1% | 0%
N/C(=N\OC(=O)c1cccs1)c1cccnc1 | -15% | 43* | 40* | -19% | 39%
O=C(Nc1ccc(C(=O)N2CCN(c3ccccc3F)CC2)cc1)C1=CSCCO1 | -3% | 31* | 26* | -4% | -4%
Cn1c(=O)c2c(nc3n2CC(COc2ccc(Cl)cc2)O3)n(C)c1=O (configuration not stated) | ? | -12 | -2 | 2% | -11%
Cc1ccc(NC(=O)CCN2CCC(Cc3ccccc3)CC2)cc1 | 10µM* | . | -3 | 1% | 7.4µM*
COc1ccc(C2=NN(Cc3ccccc3)C3C(=O)NC(=O)C23)cc1 (configuration not stated) | ? | 40 | 20* | -1% | 14%
COc1ccc(C2NC(=S)NC(O)(C(F)(F)F)C2C(=O)c2cccs2)cc1 (configuration not stated) | 6% | -8 | 7 | -2% | 12%
COc1ccc(C(=O)Cc2ccc(OC)c(OC)c2)cc1 | 70% | 53* | 56* | 5% | .
Cc1ccc(C(=O)NNC(=O)c2ccc(S(=O)(=O)N3CCOCC3)cc2)cc1 | 31% | -11 | -6 | -2% | 11%
Cc1cc(C)n(CCc2nc(-c3ccc(F)cc3)cs2)n1 | ? | 78* | 36* | -5% | ?
Cn1c(SCc2ccccc2F)nnc1-c1cnccn1 | ? | 111* | 75* | -5% | 123%
O=C(c1ccc2c(c1)OCO2)[C@@H]1[C@@H]2C(=O)N(C3CCCCC3)C(=O)[C@@H]2C2c3ccccc3C=CN21 (some centres not stated) | 4.7µM* | 21 | 6 | 4% | 6.6µM*
CCN(c1ccc(C(=O)CN2C(=O)NC3(CCOc4ccccc43)C2=O)cc1)S(C)(=O)=O (configuration not stated) | 5% | . | . | . | ?
COc1ccc(NC(=O)C2CCN(c3nc(-c4ccc(OC)cc4)no3)CC2)cc1 | -4% | 14 | -3 | 0% | -16%
O=C(NCc1ccc(Cl)cc1)c1cc2ccccc2oc1=O | 5.2µM* | 11 | 14 | -7% | -5%
COc1cc(Cl)ccc1OCc1cc(C(=O)N2CCN(C)CC2)no1 | ? | 7 | 8 | -11% | 10%
O=C(Nc1ccc2nn(-c3ccccc3)nc2c1)c1ccco1 | ? | 72* | 47* | 3% | 69%
COC(=O)C1=C(O)/C(=C/c2cccc(OC)c2O)N=C1C | 38% | 47* | 29* | 25µM* | 72%
O=C(CN1C(=O)NC(c2ccccc2)(c2ccccc2)C1=O)NCC(=O)Nc1ccc(F)cc1 | -19% | . | . | . | ?
